From PubChem BioAssay

System: Plasmodium falciparum Sir2 (PF13_0152, Sir2A)
Test: Plasmodium falciparum Sir2A binding compounds – biochemical, small-molecule microarray, 635 nm fluorescence, primary screen (AID 1098);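 note: score merges spot fluorescence intensity with its signal-to-noise ratio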
Settings: fluorescence 635 nm, higher = more signal

Q: CCOC(=O)[C@H](Cc1ccccc1)NC(=O)CCC1CC(OC(=O)NCc2ccc3c(c2)OCO3)CC2(CCCC(COC(=O)NCc3cccc(C(F)(F)F)c3)O2)O1 (stereo not given in full) was tested. Which composite z-score did it give?
A: 0.239

Q: With CC(=O)OC[C@H]1O[C@@H](ON=C[C@@H](C)[C@H](OCc2ccccc2)C(C)C)[C@H](OC(C)=O)[C@@H](OC(C)=O)[C@@H]1OC(C)=O as the compound, how does the composite z-score read?
A: -0.0075

Q: For O=C1[C@H]2[C@H]3[C@H](O)[C@H](O)CC(=NOCc4ccccc4)[C@H]3CC[C@H]2C(=O)N1C[C@@H]1CCCO1, which composite z-score is on record?
A: 0.565

Q: CO[C@@H]1COC(=O)[C@@H]2CCCN2C(=O)[C@@H](C)COC(=O)[C@H](COCc2ccccc2)NC(=O)CC=C[C@H]1C was tested. Which composite z-score did it give?
A: 0.385

Q: C=C(/C(=C/C[C@H](OC(C)=O)c1ccc(OCCO)cc1)c1cnc2ccccc2c1)C(C)C was tested. Which composite z-score did it give?
A: 0.659

Q: With COC(=O)CC=C[C@@H](C)[C@H](OC)c1ccccc1Br as the compound, how does the composite z-score read?
A: -0.581

Q: COc1ccccc1CN1C(=O)c2ccccc2[C@@H](C(=O)NCC(F)(F)F)[C@@H]1c1ccc(CO)cc1 was tested. Which composite z-score did it give?
A: 1.68

Q: For O=C1[C@H]2[C@H]3[C@H](O)[C@H](O)CC(=NO[C@@H]4O[C@H](CO)[C@@H](O)[C@H](O)[C@H]4O)[C@H]3CC[C@H]2C(=O)N1C1CCCCC1, which composite z-score is on record?
A: 0.643

Q: How did the composite z-score turn out when CC(C)=CCCC(C)=CCON=C1C[C@@H](O)[C@@H](O)[C@@H]2[C@@H]3C(=O)N(C[C@@H]4CCCO4)C(=O)[C@@H]3CC[C@@H]12 was run?
A: 0.998

Q: For C=CC[C@@H]1C=C[C@H](ON=C2c3cc(OC)ccc3O[C@H](c3cccc(OC)c3)[C@H]2O)[C@@H](CO)O1, which composite z-score is on record?
A: 0.0678
